{"source": "PubChem BioAssay AID504329", "about": "(Southern Research Specialized Biocontainment Screening …, 2011)", "note": "Out of some 340,000 compounds screened, about 1,000 (0.29%) were called active. Cut-off read from the data, not from the text of the source: inconclusive = inhibition above about 27% without an active follow-up result; inactive = below that. Only a sample is shown. Potency and affinity values are given separately.", "data": [{"assay": "H1N1 influenza NS1A inhibitors, functional cell based assay (AID 504329)", "conditions": "percent inhibition, at 12.5 µM, active compounds read high", "values": [{"smiles": "CCN(CC(=O)Nc1c(F)cccc1F)C(=O)CCNC(=O)c1ccc([N+](=O)[O-])cc1", "inhibition": "-2.66% (inactive)"}, {"smiles": "Cc1ccc2oc(-c3ccccc3C(=O)O)cc(=O)c2c1", "inhibition": "1.72% (inactive)"}, {"smiles": "O=C(O)c1cccc(-c2ccccc2)c1O", "inhibition": "-26.6% (inactive)"}, {"smiles": "CN1CCN(C(=O)Nc2ccc([N+](=O)[O-])cc2)CC1", "inhibition": "15.5% (inactive)"}, {"smiles": "COc1ccc(C(=O)COC(=O)C2CC3CCCC(C2)C3=O)cc1Br", "note": "(stereo unspecified)", "inhibition": "-3.01% (inactive)"}, {"smiles": "O=C(CN1C(=O)C2C3C=CC(C3)C2C1=O)OCC(=O)c1ccc(Br)cc1", "note": "(stereo unspecified)", "inhibition": "4.57% (inactive)"}, {"smiles": "CCC1Oc2ccccc2N(CC(=O)NCc2ccco2)C1=O", "note": "(stereo unspecified)", "inhibition": "-8.15% (inactive)"}, {"smiles": "O=C(CN1C(=O)c2ccccc2C1=O)OCC(=O)c1ccccc1", "inhibition": "-5.68% (inactive)"}, {"smiles": "O=C(Cn1[nH]c(=O)c2ccccc2c1=O)OCC(=O)c1ccc(Br)cc1", "inhibition": "5.91% (inactive)"}, {"smiles": "O=C(CN1CCOc2ccccc21)NCc1ccco1", "inhibition": "-0.84% (inactive)"}, {"smiles": "COc1ccc(C(=O)COC(=O)Cn2nnc3ccccc32)cc1Br", "inhibition": "18.7% (inactive)"}, {"smiles": "O=C1CN(CC(=O)N2CCCCC2)c2ccccc2O1", "inhibition": "16% (inactive)"}, {"smiles": "Cc1c(C)c2ccc(OCC(=O)N3CCN(c4ccccc4)CC3)cc2oc1=O", "inhibition": "4.8% (inactive)"}, {"smiles": "COc1cc(C2NC(=O)NC(c3ccccc3)=C2C(C)=O)cc(Cl)c1OCC(=O)O", "note": "(stereo unspecified)", "inhibition": "-2.44% (inactive)"}, {"smiles": "CC[C@@]1(C(=O)OC)N[C@H](CN(C)S(=O)(=O)c2ccc(OC)cc2)[C@@H]2C(=O)N(C)C(=O)[C@@H]21", "inhibition": "-26.2% (inactive)"}, {"smiles": "Cc1ccc(S(=O)(=O)NCC(=O)OCC(=O)NCc2ccco2)cc1", "inhibition": "-3.09% (inactive)"}, {"smiles": "O=C(Nc1cccc(Cl)c1)c1cnccn1", "inhibition": "-1.59% (inactive)"}, {"smiles": "Cc1cccc(NC(=S)N/N=C/c2cccc(O)c2)c1C", "inhibition": "-3.84% (inactive)"}, {"smiles": "Fc1ccc(NC(=S)NN=Cc2ccccc2Cl)cc1", "inhibition": "-9.24% (inactive)"}, {"smiles": "O=C(CCC(=O)Nc1ccc(F)cc1)N/N=C/c1ccc(O)cc1O", "inhibition": "9.41% (inactive)"}, {"smiles": "C/C(=N\\NC(=S)Nc1ccccc1C)c1ccc(O)cc1", "inhibition": "10.4% (inactive)"}, {"smiles": "O=C(CCC(=O)Nc1ccc(F)cc1)N/N=C/c1ccccc1O", "inhibition": "-5.76% (inactive)"}, {"smiles": "Fc1ccc(NC(=S)N/N=C/c2ccc(F)c(F)c2)cc1", "inhibition": "0.18% (inactive)"}, {"smiles": "Cc1ccc(S(=O)(=O)NCc2ccccc2)cc1C(=O)N1CCN(S(=O)(=O)c2ccccc2)CC1", "inhibition": "-12.2% (inactive)"}, {"smiles": "COC(=O)C1SCCN1S(=O)(=O)c1ccc(Cl)cc1", "note": "(stereo unspecified)", "inhibition": "-20.7% (inactive)"}, {"smiles": "CN(C)c1nc(OCC(=O)NC(C)(C)C)nc(N(C)C)n1", "inhibition": "-0.43% (inactive)"}, {"smiles": "O=C(c1ccc(Br)c(S(=O)(=O)N2CCOCC2)c1)N1CCN(C/C=C/c2ccccc2)CC1", "inhibition": "-13% (inactive)"}, {"smiles": "CC1(c2ccc3c(c2)OCCO3)NC(=O)N(CC(=O)Nc2ccccc2SCC#N)C1=O", "note": "(stereo unspecified)", "inhibition": "-12.2% (inactive)"}, {"smiles": "O=S(=O)(O)c1cc(O)ccc1O", "inhibition": "1.1% (inactive)"}, {"smiles": "O=S(=O)(c1cc(O)ccc1O)c1cccc2c(S(=O)(=O)c3cc(O)ccc3O)cccc12", "inhibition": "12.4% (inactive)"}, {"smiles": "Oc1ccc(N=Nc2ccc3c(c2)OCCO3)c(O)c1", "inhibition": "12.8% (inactive)"}, {"smiles": "Oc1ccc(N=Nc2ccc(Br)cc2)c(O)c1", "inhibition": "-16.2% (inactive)"}, {"smiles": "CC(OC(=O)c1ncc(Cl)c(Cl)c1Cl)C(=O)NC1CCCCC1C", "note": "(stereo unspecified)", "inhibition": "-15.4% (inactive)"}, {"smiles": "CN1C=C/C(=C\\c2cc[n+](C)c3ccccc23)c2ccccc21", "inhibition": "1.31% (inactive)"}, {"smiles": "COc1ccc(/C=C/c2ccc3ccccc3[n+]2C)cc1OC", "inhibition": "-10.2% (inactive)"}, {"smiles": "CC(C)CCC(C)NC(=O)Cc1ccc(S(=O)(=O)N2CCOCC2)s1", "note": "(stereo unspecified)", "inhibition": "-3.75% (inactive)"}, {"smiles": "O=C(Nc1nc(-c2ccccn2)cs1)c1cccc(-n2cnnn2)c1", "inhibition": "-28.6% (inactive)"}, {"smiles": "CC(=O)Nc1ccc(C(=O)Nc2nc(-c3cccnc3)cs2)cc1", "inhibition": "4.3% (inactive)"}, {"smiles": "O=C(Nc1nc(-c2ccccc2)cs1)c1ccco1", "inhibition": "1.53% (inactive)"}, {"smiles": "O=C(Nc1nc(-c2ccccn2)cs1)c1ccc(Cl)s1", "inhibition": "12.2% (inactive)"}, {"smiles": "O=C(Nc1nc(-c2ccncc2)cs1)c1ccco1", "inhibition": "21.8% (inactive)"}, {"smiles": "C/C(=N\\NC(=O)C1COc2ccccc2O1)c1ccc(C)o1", "note": "(stereo unspecified)", "inhibition": "7.81% (inactive)"}, {"smiles": "C/C(=N\\NC(=O)C1COc2ccccc2O1)c1cccs1", "note": "(stereo unspecified)", "inhibition": "-4.26% (inactive)"}, {"smiles": "O=C(Nc1nc(-c2ccccn2)cs1)c1ccc2c(c1)OCCO2", "inhibition": "4.21% (inactive)"}, {"smiles": "O=C(Nc1nc2c(F)cccc2s1)C1CC1", "inhibition": "-11.6% (inactive)"}, {"smiles": "O=C(CN1CCCCC1)Nc1ccc(F)c(Cl)c1", "inhibition": "6.14% (inactive)"}, {"smiles": "CC(=O)N1N=C(c2ccc(C)cc2)CC1c1ccc2c(c1)OCO2", "note": "(stereo unspecified)", "inhibition": "-19.2% (inactive)"}, {"smiles": "Cc1n[nH]c(C)c1CCN(C)Cc1cn(C)nc1-c1ccccc1F", "inhibition": "-2.31% (inactive)"}, {"smiles": "CCOC(=O)C(CC)n1cnc2c(nnn2-c2ccccc2)c1=O", "note": "(stereo unspecified)", "inhibition": "4.43% (inactive)"}, {"smiles": "CC(C)C[C@@H](CNCC(=O)[C@H](Cc1ccccc1)NC(=O)c1[nH]cnc1C(=O)N[C@@H](C)CN)NC(=O)c1nc[nH]c1C(=O)N[C@@H](C)C(=O)O", "inhibition": "-9.76% (inactive)"}, {"smiles": "O=C(NCc1cccs1)Nc1cc(Cl)ccc1Cl", "inhibition": "-3.84% (inactive)"}, {"smiles": "Cc1csc(NC(=O)c2nc3nccc(C)n3n2)n1", "inhibition": "11.3% (inactive)"}, {"smiles": "Cc1csc(NC(=O)C2COc3ccccc3O2)n1", "note": "(stereo unspecified)", "inhibition": "3.59% (inactive)"}, {"smiles": "CC(NC(=O)c1ccco1)C(=O)Nc1nccs1", "note": "(stereo unspecified)", "inhibition": "-3.4% (inactive)"}, {"smiles": "C[C@H](NC(=O)c1ccco1)C(=O)Nc1nc(-c2ccccn2)cs1", "inhibition": "21.6% (inactive)"}, {"smiles": "Cc1ccnc2nc(C(=O)Nc3nc4ccccc4s3)nn12", "inhibition": "-12.1% (inactive)"}, {"smiles": "O=C(Nc1nc(-c2ccccc2)cs1)C1COc2ccccc2O1", "note": "(stereo unspecified)", "inhibition": "3.59% (inactive)"}, {"smiles": "Cc1csc(NC(=O)C2CC(=O)N(c3ccc4c(c3)OCCO4)C2)n1", "note": "(stereo unspecified)", "inhibition": "-10.8% (inactive)"}, {"smiles": "COc1ccc(-c2csc(NC(=O)C3CC(=O)N(c4ccc5c(c4)OCCO5)C3)n2)cc1", "note": "(stereo unspecified)", "inhibition": "-0.66% (inactive)"}, {"smiles": "Cc1ccc(NCC(=O)N/N=C/c2ccncc2)cc1", "inhibition": "-3.31% (inactive)"}, {"smiles": "COc1ccc(Cc2noc(CN(C)CC(O)c3ccccc3)n2)cc1OC", "note": "(stereo unspecified)", "inhibition": "-6.23% (inactive)"}]}]}
